Laboratory results reported in PubChem BioAssay (Tox21).
Inconclusive results are not listed. Entries that show only a call come without a potency. Values without a mark were called inactive. The source made the active and inactive calls. Unless noted, the call rests on the fitted dose curve; in most records, active means well fitted curve in the direction sought with a large enough effect in the repeat runs; inconclusive means weak or mixed curves; inactive means no such curve, though single readings can be large; an effect the other way counts as inactive or inconclusive.

Experiments:
[1] = biological target: Retinoic acid receptor RXR-alpha (Homo sapiens) (UniProt P19793); test: qHTS assay to identify small molecule agonists of the RXR signaling pathway (AID 1159527; calls by dose curve; further: nearly all actives have a fitted effect of over 35% in size)
How it was run: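 GeneBLAzer RXR-alpha-UAS-bla HEK 293T cells in medium with 2% charcoal-stripped FBS, pre-incubated 5 hr at 37 C, then exposed to compounds 16 hr. Beta-lactamase reporter read by FRET substrate, 2 hr room temperature, 460/530 nm emission.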

[2] = qHTS assay to identify small molecule agonists of the RXR signaling pathway - cell viability counter screen (AID 1159529); further: series mostly up to about 77 µM; nearly all actives have a fitted effect of over 50% in size
How it was run: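 RXR-alpha-UAS-bla HEK 293T cells in medium with 2% charcoal-stripped FBS were preincubated 5 hr, then exposed to compounds for 16 hr at 37 C. Viability was read as CellTiter-Glo luminescence after 30 min at room temperature.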

[3] = qHTS assay to identify small molecule antagonists of the retinoid acid receptor (RAR) signaling pathway - cell viability counter screen (AID 1159551); further: nearly all actives have a fitted effect of over 35% in size
How it was run: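 C3RL4 RARE-luciferase line; cpds + retinol 1 uM final, 6 h, 37 C/5% CO2; CellTiter-Glo ATP luminescence, 30 min RT.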

[4] = qHTS assay to identify small molecule antagonists of the estrogen related receptor (ERR) signaling pathway from Tox21 library - cell viability counter screen (AID 1224834); further: nearly all actives have a fitted effect of over 30% in size
How it was run: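 Multiplexed viability counter screen in ERR cells: 17.5 h compound exposure at 37 C, CellTiter-Fluor added, 30 min at 37 C/5% CO2, fluorescence read.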

[5] = qHTS assay to identify small molecule agonists of the constitutive androstane receptor (CAR) signaling pathway - cell viability counter screen (AID 1224836); further: series mostly up to about 92 µM; nearly all actives have a fitted effect of over 45% in size
How it was run: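 HepG2 cells stably carrying hCAR and a CYP2B6-2.2kb reporter were plated 4 h, then given compounds at 15 concentrations plus PK11195 (final 0.75 uM). After 23 h at 37 C, viability was read by CellTiter-Fluor fluorescence.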

[6] = qHTS assay to identify small molecule antagonists of the constitutive androstane receptor (CAR) signaling pathway - cell viability counter screen (AID 1224837); further: series mostly up to about 92 µM; nearly all actives have a fitted effect of over 45% in size
How it was run: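 Read-out: CellTiter-Fluor fluorescence after 23 hr at 37 C/5% CO2. Cells: HepG2 double-stable for hCAR and CYP2B6-2.2kb. Compounds tested at 15 concentrations in the presence of CITCO, final concentration 50 nM.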

[7] = biological target: Nuclear receptor subfamily 1 group I member 3 (Homo sapiens) (UniProt Q14994); test: qHTS assay to identify small molecule agonists of the constitutive androstane receptor (CAR) signaling pathway (AID 1224839); further: nearly all actives have a fitted effect of over 15% in size; further: potency means the concentration at half of the fitted maximal effect
How it was run: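 HepG2 cells stably expressing hCAR and a CYP2B6-2.2kb luciferase reporter were treated with compounds at 15 concentrations plus 0.75 uM PK11195 (final) for 24 h at 37 C; luminescence was read after ONE-Glo addition.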

[8] = qHTS assay to identify small molecule antagonists of the estrogen related receptor signaling pathway with the pleiotropic PPARgamma coactivator (PGC) from Tox21 10K library - cell viability counter screen (AID 1224840; active means well fitted cell-killing curve with a large enough effect in the repeat runs, not every such curve was filed as active; further: nearly all actives have a fitted effect of over 40% in size)
How it was run: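 Fluorescence read-out of CellTiter-Fluor viability reagent, added after cells had been exposed to compound in DMSO for 17.5 h at 37 C; 30 min development at 37 C/5% CO2. Cells: PGC/ERR line, 2,000/well.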

[9] = qHTS assay to identify small molecule antagonists of the estrogen related receptor signaling pathway with the pleiotropic PPARgamma coactivator (PGC) from Tox21 10K library (AID 1224841; call rule not given here; further: series mostly up to about 92 µM; actives are mostly falling curves and most rising ones were filed inactive; nearly all actives have a fitted effect of over 50% in size)
How it was run: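 Luminescence read-out (One-Glo luciferase reagent, 30 min at room temperature) from PGC/ERR cells exposed to DMSO-dissolved test compounds for 18 h at 37 C; cells, 2,000 per well, had been preincubated 6 h before compound transfer.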

[10] = qHTS assay to identify small molecule agonists of the estrogen related receptor signaling pathway with the pleiotropic PPARgamma coactivator (PGC) from Tox21 10K library (AID 1224842); further: nearly all actives have a fitted effect of over 15% in size; further: potency means the concentration at half of the fitted maximal effect
How it was run: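 Luminescence from One-Glo (30 min, room temperature) measured after PGC/ERR cells had 18 h at 37 C with pinned compound (23 nL in DMSO). Cells had been seeded at 2,000 per well and pre-incubated 6 h.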

[11] = qHTS assay to identify small molecule antagonists of the estrogen related receptor (ERR) signaling pathway - cell viability counter screen (AID 1224818); further: series mostly up to about 46 µM
How it was run: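 Fluorescence from CellTiter-Fluor, read 30 min after reagent addition at 37 C, measured viability of ERR cells exposed to compounds for 17.5 h. Cells had settled 6 h before dosing.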

[12] = qHTS assay to identify small molecule antagonists of the estrogen related receptor signaling pathway with the pleiotropic PPARgamma coactivator (PGC) cell viability counter screen (AID 1224822; further: series mostly up to about 46 µM)
How it was run: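 Fluorescence read-out of CellTiter-Fluor after 30 min at 37 C; PGC/ERR cells, 2,000 per well, had been exposed to DMSO-dissolved compounds for 17.5 h following a 6 h pre-incubation.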

[13] = biological target: Nuclear receptor subfamily 1 group I member 3 (Homo sapiens) (UniProt Q14994); test: qHTS assay to identify small molecule antagonists of the constitutive androstane receptor (CAR) signaling pathway (AID 1224838); further: nearly all actives have a fitted effect of over 40% in size
How it was run: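 Read-out: ONE-Glo luciferase luminescence after 30 min at room temperature. HepG2-CYP2B6-hCAR double-stable cells, compounds in 15-point titration plus 50 nM CITCO final, 24 h at 37 C/5% CO2.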

[14] = qHTS assay to identify small molecule antagonists of the retinoic acid receptor (RAR) signaling pathway (AID 1159552; further: nearly all actives have a fitted effect of over 50% in size)
How it was run: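 RARE-luc C3RL4 cells; cpds + 1 uM (final) retinol, 6 hr, 37 C/5% CO2; luciferase reagent, 30 min RT, luminescence readout. Inhibitors of retinol-driven signal scored.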

[15] = qHTS assay to identify small molecule agonists of the retinoic acid receptor (RAR) signaling pathway (AID 1159553); further: potency means the concentration at half of the fitted maximal effect
How it was run: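 RARE-luc C3RL4 cells; overnight attachment 37 C/5% CO2; compound (DMSO) 6 hr; luciferase reagent, 30 min RT; luminescence read-out.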

[16] = biological target: Luciferin 4-monooxygenase (Photinus pyralis) (UniProt P08659); test: qHTS assay to identify small molecule inhibitors of firefly luciferase (AID 1224835); further: nearly all actives have a fitted effect of over 25% in size; further: potency means the concentration at half of the fitted maximal effect
How it was run: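 Inhibition of purified Photinus luciferase is measured by luminescence. Substrate levels (D-luciferin, ATP) sit at their KM values. Each compound is tested in a concentration series.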

[17] = qHTS assay to identify small molecule antagonists of the estrogen related receptor (ERR) signaling pathway (AID 1224819; further: series mostly up to about 46 µM; nearly all actives have a fitted effect of over 50% in size)
How it was run: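 Luminescence readout (One-Glo, 30 min, RT) of ERR cell line after 18 h compound exposure at 37 C; cells seeded 2,000/well, pre-incubated 6 h, compounds pinned from DMSO stocks.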

[18] = qHTS assay to identify small molecule agonists of the estrogen related receptor (ERR) signaling pathway (AID 1224820)
How it was run: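 After 6 h plating (2,000 cells/well) and 18 h compound treatment at 37 C, ERR cells were lysed with One-Glo and luminescence read after 30 min at room temperature.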

[19] = tested on: estrogen-related receptor alpha (ERRalpha) with PGC-1alpha coactivator, human; test: qHTS assay to identify small molecule antagonists of the estrogen related receptor signaling pathway with the pleiotropic PPARgamma coactivator (PGC) (AID 1224821; calls by dose curve)
How it was run: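 Luminescence from One-Glo luciferase reagent (30 min, room temperature) measured after 18 h compound treatment at 37 °C. Cells carry the PGC/ERR reporter and were seeded 6 h prior to dosing.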

[20] = qHTS assay to identify small molecule agonists of the estrogen related receptor signaling pathway with the pleiotropic PPARgamma coactivator (PGC) (AID 1224823)
How it was run: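 Luminescence from One-Glo reagent (30 min, room temperature) was read after 18 h compound treatment at 37 C of PGC/ERR cells plated 6 h beforehand; compounds delivered in DMSO by pin tool.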

Sequence of Retinoic acid receptor RXR-alpha (Homo sapiens) (P19793 whole entry, looked up): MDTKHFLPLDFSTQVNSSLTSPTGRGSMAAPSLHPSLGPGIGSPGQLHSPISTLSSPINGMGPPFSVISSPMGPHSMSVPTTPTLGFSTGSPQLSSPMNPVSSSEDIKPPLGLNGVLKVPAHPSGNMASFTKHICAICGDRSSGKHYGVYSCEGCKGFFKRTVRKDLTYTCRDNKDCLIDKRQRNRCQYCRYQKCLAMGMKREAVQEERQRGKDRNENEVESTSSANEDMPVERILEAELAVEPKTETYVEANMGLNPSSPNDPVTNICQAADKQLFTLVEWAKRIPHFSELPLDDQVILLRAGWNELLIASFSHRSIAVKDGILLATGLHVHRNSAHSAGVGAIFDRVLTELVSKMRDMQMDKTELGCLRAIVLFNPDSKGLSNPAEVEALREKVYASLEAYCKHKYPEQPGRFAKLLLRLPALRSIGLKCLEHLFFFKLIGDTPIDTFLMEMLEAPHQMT
Sequence of Nuclear receptor subfamily 1 group I member 3 (Homo sapiens) (Q14994 whole entry, looked up): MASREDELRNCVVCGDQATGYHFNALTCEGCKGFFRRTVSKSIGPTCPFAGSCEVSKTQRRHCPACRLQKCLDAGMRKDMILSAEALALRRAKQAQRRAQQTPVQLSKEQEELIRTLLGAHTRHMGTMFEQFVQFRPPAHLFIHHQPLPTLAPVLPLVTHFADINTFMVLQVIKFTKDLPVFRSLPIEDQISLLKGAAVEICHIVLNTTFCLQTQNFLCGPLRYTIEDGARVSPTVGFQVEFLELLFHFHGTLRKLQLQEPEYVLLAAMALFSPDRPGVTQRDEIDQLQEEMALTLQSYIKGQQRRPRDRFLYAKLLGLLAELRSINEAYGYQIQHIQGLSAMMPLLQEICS
Sequence of Luciferin 4-monooxygenase (Photinus pyralis) (P08659 whole entry, looked up): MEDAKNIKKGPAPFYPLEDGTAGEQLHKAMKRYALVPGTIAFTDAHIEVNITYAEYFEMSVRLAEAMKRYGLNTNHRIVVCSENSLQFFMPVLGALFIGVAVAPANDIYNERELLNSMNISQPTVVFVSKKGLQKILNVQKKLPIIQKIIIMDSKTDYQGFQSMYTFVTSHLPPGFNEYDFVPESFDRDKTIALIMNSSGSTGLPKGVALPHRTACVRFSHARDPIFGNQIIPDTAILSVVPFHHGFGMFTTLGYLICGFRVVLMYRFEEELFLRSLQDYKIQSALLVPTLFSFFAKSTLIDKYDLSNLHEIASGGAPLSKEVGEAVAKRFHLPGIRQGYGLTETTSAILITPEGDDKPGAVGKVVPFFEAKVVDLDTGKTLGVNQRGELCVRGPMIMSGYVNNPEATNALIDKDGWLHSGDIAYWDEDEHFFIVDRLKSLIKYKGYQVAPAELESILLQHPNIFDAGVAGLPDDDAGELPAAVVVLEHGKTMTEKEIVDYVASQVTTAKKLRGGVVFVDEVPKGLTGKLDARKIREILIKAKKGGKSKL

SMILES | Potency [1] | Potency [2] | outcome [3] | Potency [4] | Potency [5] | Potency [6] | Potency [7] | Potency [8] | Potency [9] | Potency [10] | outcome [11] | outcome [12] | Potency [13] | Potency [14] | Potency [15] | Potency [16] | outcome [17] | outcome [18] | outcome [19] | outcome [20]
Cc1cccc(C)c1NC(=O)CN1CCCCCC1 | inactive | inactive | inactive | inactive | inactive | inactive | inactive | inactive | inactive | inactive |  |  |  |  |  |  |  |  |  | 
CC(=O)Oc1cc(C(C)C)c(OCCN(C)C)cc1C | inactive | inactive | inactive | inactive |  | inactive |  | inactive |  |  | inactive | inactive | inactive |  |  |  |  |  |  | 
CN1[C@@H]2CC[C@H]1CC(OC(=O)c1c[nH]c3ccccc13)C2 (stereo partly drawn) |  | inactive | inactive | inactive | inactive | inactive | inactive | inactive |  |  |  |  | inactive | inactive | inactive | inactive |  |  |  | 
Cc1ccc(C(C)C)cc1O | inactive | inactive | inactive | inactive | inactive | inactive |  | inactive |  |  |  |  |  |  |  | inactive |  |  |  | 
C[C@]12CCC(=O)C=C1CC[C@@H]1[C@@H]2CC[C@@]2(C)[C@H]1CC[C@]2(O)C(=O)CO |  | inactive | inactive | inactive | inactive | inactive |  | inactive | inactive | inactive | inactive | inactive |  | inactive | inactive | inactive | inactive | inactive | inactive | inactive
O=Cc1ccc(F)c(Br)c1 | inactive | inactive | inactive | inactive | inactive | inactive | inactive | inactive |  |  |  |  | inactive |  |  | inactive |  |  |  | 
CC1=NN(c2cc(Cl)c(S(=O)(=O)O)cc2Cl)C(=O)C1N=Nc1ccc(S(=O)(=O)O)cc1 (stereo not drawn) | inactive | inactive | inactive |  |  |  |  |  |  |  |  |  |  |  |  | inactive |  |  |  | 
Nc1cccc(S(=O)(=O)O)c1 |  | inactive | inactive | inactive | inactive | inactive | inactive | inactive |  |  |  |  | inactive | inactive | inactive | inactive |  |  |  | 
CCCCNc1ccc(C(=O)OCCN(CC)CC)cc1 | inactive |  | inactive | inactive | inactive | inactive |  | inactive | inactive | inactive |  |  | inactive |  |  |  |  |  |  | 
CC(C)(C)C1CCCCC1=O (stereo not drawn) |  | inactive | inactive | inactive | inactive | inactive | inactive | inactive |  |  |  |  | inactive | inactive | inactive | inactive |  |  |  | 
CCOc1ccc2nc(N)sc2c1 |  | inactive | inactive | inactive | inactive | inactive | 21.5 µM (active) | inactive | inactive | 27.1 µM (active) |  |  | inactive | inactive | 3.83 µM (active) | 19.9 µM (active) |  |  |  | 
